From PubChem BioAssay (NCATS)
Inconclusive results are not listed. The source made the active and inactive calls. The call rests on the fitted dose curve; in most records, active means well fitted cell-killing curve with a large enough effect; inconclusive means small, poorly fitted or top-dose-only effect, or effect the other way; inactive means flat fitted curve, though single readings scatter. Where a SMILES comes first, the peptide text is derived from it. [ ]: non-standard residue; d: D form. The star is where a group is joined. dPhe(4-Cl) = N[C@H](Cc1ccc(Cl)cc1)C(=O)O; d2Nal = N[C@H](Cc1ccc2ccccc2c1)C(=O)O; AFC = O=c1cc(C(F)(F)F)c2ccc(N*)cc2o1; dCit = NC(=O)NCCC[C@@H](N)C(=O)O; d3Pal = N[C@H](Cc1cccnc1)C(=O)O

The compounds below were run on CAOV3 (assay: Primary qHTS to identify gynecologic anti-cancer compounds using libraries of approved drugs and bioactive compounds (AID 1345084; further: nearly all actives have a fitted effect of over 55% in size)). Settings: Gynecologic cancer cell panel viability, ATPlite luminescence, 48 h; series mostly up to 57.5 µM; activity change, negative = cytotoxicity: at the top concentration.
Excerpt: National Center for Advancing Translational Sciences [NCATS] Assay Overview: Chemotherapeutic drug responses vary from cancer to cancer and from patient to patient. These variations could be caused by a number of factors including patient genomic background, tumor mutations, tumor heterogeneity, and aspects of drug treatment. Chemotherapeutic drug resistance is also a common issue and can lead to ineffective treatment and patient death. Here we have profiled the cell killing effects of thousands of compounds to characterize the responses in three gynecological cancers, identify cancer-selective compounds, and understand the diversity of responses to these compounds from pan-cancer suppressors to single cell line selective compounds. In this assay, we screened a 7,914 compound drug library that included approved drug and bioactive compounds in six ovarian, three cervical, and […] placental cancer cell lines using the ATPlite assay for cell viability. […] The cervical cancer cell lines included HeLa, Ca Ski, and C-33 A. The placental cancer cell lines included JEG-3. HEK 293T cells were used as the control cell line to determine the selectivity index. ATPlite is a luminescence based assay reliant on the conversion of a luciferase substrate to light in the presence of ATP. As a cytotoxic compound will suppress growth and decrease the number of cells, the concentration of ATP will decrease, and less light signal will be detected in the well.
Assay Protocol Summary: 1,000 cells in 4 uL of media were dispensed into white, solid bottom 1536-well plates using a Multidrop Combi (Thermo Scientific). The Assay plates were incubated for 16 hours at 37 C with 5% CO2 in assay plates, followed by the addition of 23 nL of DMSO or drug dissolved in DMSO. Each compound was assayed in five concentrations (0.092, 0.46, 2.3, 11.5, and 57.5 uM), using the automated Wako 1536 Pin Tool workstation and incubated at 37 C with 5% CO2 48 hours. 4 uL of ATPlite, the ATP monitoring reagent, was then added to the each well of the assay plates using the Multidrop Combi reagent dispenser followed by incubation for 15 minutes at room temperature. The resulting luminescence was measured using the ViewLux plate reader.
On the % scale 0 is the no-effect control and ±100 the full control effect; potency means the concentration at half of the fitted maximal effect.

| SMILES | activity change, negative = cytotoxicity | Potency |
| --- | --- | --- |
| CC/C=C\CCO[C@@H]1O[C@H](CO)[C@@H](O)[C@H](O)[C@H]1O | 0.778% (inactive) |  |
| CC(C)CCC(=O)CC1c2ccccc2C(=O)N1c1ccc2ccc(Cl)nc2n1 (stereo not given) | -11.3% (inactive) |  |
| O=C1OCc2cc3cccc(O[C@@H]4O[C@H](CO)[C@@H](O)[C@H](O)[C@H]4O)c3c(O)c21 | -20.6% [at 38.5 µM] (inactive) |  |
| CC(C)CC(=O)OC1OC=C(CO[C@@H]2O[C@H](CO)[C@@H](O)[C@H](O)[C@H]2O)C2CC(O)C(O)(CO)C12 (stereo not given in full) | 13.7% [at 25.3 µM] (inactive) |  |
| CC1(C)CCC2(C(=O)OC3OC(CO)C(O)C(O)C3O)CCC3(C)C(=CCC4C5(C)CCC(O)C(C)(C(=O)O)C5CCC43C)C2C1O (stereo not given) | 19.9% [at 25.3 µM] (inactive) |  |
| Cc1cccc(C)c1OCc1cc(C(=O)N2CCC(c3ccncc3)CC2)no1 | 1.64% (inactive) |  |
| CC/C=C/CC1=C(CCCCC(CCC(=O)O)OC(C)=O)CCC1=O (stereo not given) | 4.16% [at 38.5 µM] (inactive) |  |
| O=C(O)c1cc(I)ccc1NC(=O)[C@H](Cc1ccccc1)NCc1ccccc1 | 14.9% (inactive) |  |
| COc1cc(N)c(Cl)cc1C(=O)NC[C@@H]1CCN2CCC[C@@H]12 | -0.791% (inactive) |  |
| CC(CO)C1CCC2(C)CC3C(CO)CC(O)C3C(C)(O)C/C=C/12 (stereo not given) | 20.9% [at 38.5 µM] (inactive) |  |
| CC(=O)N[C@H](Cc1ccc2ccccc2c1)C(=O)N[C@H](Cc1ccc(Cl)cc1)C(=O)N[C@H](Cc1cccnc1)C(=O)N[C@@H](CO)C(=O)N[C@@H](Cc1ccc(O)cc1)C(=O)N[C@H](CCCNC(N)=O)C(=O)N[C@@H](CC(C)C)C(=O)N[C@@H](CCCN=C(N)N)C(=O)N1CCC[C@H]1C(=O)N[C@H](C)C(N)=O (Ac-[d2Nal][dPhe(4-Cl)][d3Pal]SY[dCit]LRP[dA]-NH2) | 20.2% [at 25.3 µM] (inactive) |  |
| Cn1nnc(-c2ccc(-c3ccc(N4C[C@H](CO)OC4=O)cc3F)cn2)n1 | -2.73% (inactive) |  |
| CC(=O)OC1C[C@@]2(C)[C@@H](CC[C@@H](C)[C@]23Cc2c(O)cc4c(c2O3)CNC4=O)C(C)(C)[C@@H]1O (stereo not given in full) | -24.4% [at 25.3 µM] (inactive) |  |
| COc1ccccc1Oc1ccc(N(Cc2cccnc2)S(=O)(=O)CC(F)(F)F)cc1 | 23.1% (inactive) |  |
| C=CC(C)(C)c1[nH]c2cc3c(cc2c1CC1NC(=O)C2CCCN2C1=O)C=CC(C)(C)O3 (stereo not given) | -3.13% [at 25.3 µM] (inactive) |  |
| CC1=C(C(=O)O)/C(=C\CO[C@@H]2O[C@H](CO)[C@@H](O)[C@H](O)[C@H]2O)C(OC(=O)/C=C\c2ccc(O)cc2)C1 (stereo not given in full) | 20.9% [at 25.3 µM] (inactive) |  |
| C[C@H](CCC(=O)O)[C@H]1CC[C@H]2[C@@H]3C[C@H](O)[C@@H]4C[C@H](O)CC[C@]4(C)[C@H]3CC[C@]12C | 0.552% (inactive) |  |
| O=C(O)[C@H](Cc1ccc(Nc2nccc3ccncc23)cc1)NC1=C(Br)C(=O)C12CCCCC2 | 22.3% (inactive) |  |
| COc1ccc(/C=C/C(=O)O[C@@H]2[C@@H](O)[C@@H](O)[C@H](O[C@@H]3C=C(CO)[C@H]4[C@H](O[C@@H]5O[C@H](CO)[C@@H](O)[C@H](O)[C@H]5O)OC=C[C@H]43)O[C@H]2C)cc1O | 12.5% [at 25.3 µM] (inactive) |  |
| CC1=C(C)C(=O)OC(C(C)C2CCC3C4C5OC5C5(O)CC(OC6OC(CO)C(OC7OC(C)C(O)C(O)C7O)C(O)C6O)CC(O)C5(C)C4CCC23C)C1 (stereo not given) | 5.63% [at 25.3 µM] (inactive) |  |

| SMILES | activity change, negative = cytotoxicity | Potency |
| --- | --- | --- |
| COc1ccc(Oc2cc(C)c(-c3csc(NC(=O)c4ccncc4)n3)c(C)c2)cc1 | -22.8% (inactive) |  |
| C=C(C(=O)O)[C@@H]1CC[C@@]2(C)CC[C@H](O)[C@@]2(C(C)=O)C1 | -10.8% (inactive) |  |
| CC(C)(O)CC(CO)NC(=O)CC(O)CC(=O)Cc1ccccc1 (stereo not given) | 13.4% [at 38.5 µM] (inactive) |  |
| CNCc1ccc(-c2cc(-c3nc(-c4ccc(S(=O)(=O)C(C)C)cc4)cnc3N)on2)cc1 |  | 14.1 µM (active) |
| NCc1c[nH]c(=S)n1[C@@H]1CCc2c(F)cc(F)cc2C1 | 1.06% (inactive) |  |
| CC1(C)C2CC(OC3OC(COC4OCC(O)(CO)C4O)C(O)C(O)C3O)C1(C)CC2O (stereo not given) | 0.845% [at 25.3 µM] (inactive) |  |
| Cc1csc(NC(=O)c2ccc(COc3cccc(Cl)c3)o2)n1 | 13.8% (inactive) |  |
| C=C1[C@H](OC(C)=O)[C@H]2[C@@H](OC(C)=O)[C@](C)(OC(C)=O)C[C@]2(OC(C)=O)C(=O)[C@H](C)/C=C/C(C)(C)C(=O)[C@H](OC(=O)C(C)C)[C@H]1OC(C)=O | -16.3% [at 25.3 µM] (inactive) |  |
| C/C1=C\CC[C@]2(C)O[C@@H]2[C@H](O)[C@H](C(C)C)[C@H](OC(=O)/C=C/c2ccccc2)C1 | 9.46% [at 38.5 µM] (inactive) |  |
| CC(=O)N[C@@H](Cc1c[nH]c2ccccc12)C(=O)N[C@@H](CCC(=O)O)C(=O)N[C@@H](Cc1cnc[nH]1)C(=O)N[C@@H](CC(=O)O)C(=O)Nc1ccc2c(C(F)(F)F)cc(=O)oc2c1 (Ac-WEHD-{AFC}) | 20.2% [at 38.5 µM] (inactive) |  |
| CC(C)(C)NCCCNC(=O)c1cccc(Br)c1 | -5.33% (inactive) |  |
| O=C1NC(Cc2ccccc2)C(=O)N2CCCC12 (stereo not given) | 1.94% (inactive) |  |
| C=CC1(C)C=C2CCC3C(C)(C)C(O[C@@H]4O[C@@H](CO)[C@H](O)[C@H]4O)CCC3(C)C2CC1O[C@@H]1O[C@H](C)[C@H](O)[C@H](O)[C@H]1O (stereo not given in full) | -5.66% [at 25.3 µM] (inactive) |  |
| C[C@@H]1O[C@@H](O[C@H]2[C@H](OC(=O)[C@]34CCC(C)(C)C[C@H]3C3=CCC5[C@@]6(C)CC[C@H](O[C@@H]7O[C@H](C(=O)O)[C@@H](O)[C@H](O)[C@H]7O[C@@H]7O[C@H](CO)[C@H](O)[C@H](O)[C@H]7O)[C@@](C)(C=O)C6CC[C@@]5(C)[C@]3(C)C[C@H]4O)O[C@H](C)[C@H](O[C@@H]3O[C@H](C)[C@H](O)[C@H](O)[C@H]3O)[C@@H]2O)[C@H](O)[C@H](O)[C@H]1O[C@@H]1OC[C@@H](O)[C@H](O[C@@H]2O[C@H](CO)[C@@H](O)[C@H](O)[C@H]2O)[C@H]1O (stereo not given in full) | 2.56% [at 6.55 µM] (inactive) |  |
| C=C1OC2CC(C(=O)O)C=CC2NC1=O (stereo not given) | 14.8% (inactive) |  |
| O=C(O)c1cc(-c2c(-c3ccccc3)nn3ccccc23)n[nH]c1=O | -6.52% (inactive) |  |
| CC1CCC2(CO)C(C(=O)O)=CCCC2C1(C)CCc1ccoc1 (stereo not given) | 6.84% [at 38.5 µM] (inactive) |  |
| C=C(C(=O)O)C1CCC2(C)CCCC(C)(O)C2C1 (stereo not given) | 8.93% (inactive) |  |
| CO[C@H]1C[C@@H]2CC[C@@H](C)[C@@](O)(O2)C(=O)C(=O)N2CCCC[C@H]2C(=O)O[C@H]([C@H](C)C[C@@H]2CC[C@H](n3cnnn3)[C@H](OC)C2)CC(=O)[C@H](C)/C=C(\C)[C@@H](O)[C@@H](OC)C(=O)[C@H](C)C[C@H](C)/C=C/C=C/C=C/1C | -17.3% [at 25.3 µM] (inactive) |  |
| Cc1nc2sc(C(=O)NCc3ccncc3)c(N)c2c(C)c1Cl | 9.86% (inactive) |  |
